Records with an inconclusive call do not appear. Calls of active or inactive are those of the source. Calls follow the shape of the dose curve; as a rule, active = well fitted curve in the direction sought with a large enough effect in the repeat runs; inconclusive = weak or mixed curves; inactive = no such curve, though single readings can be large; an effect the other way counts as inactive or inconclusive.
Key:
[1] = qHTS RealTime-Glo MT Cell Viability Assay in HEK293 cells - 40 hour (AID 1224874); settings: RealTime-Glo luminescence; max response: stronger effect = lower value; also: nearly all actives have a fitted effect of over 50% in size; also: potency is read from the fitted curve at half-maximal effect
How it was run: (§1)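 600 HEK293 cells per well, dispensed already mixed with RealTime-Glo MT reagents. Compound dosing came 5 h later. The same wells were read for luminescence at 0, 8, 16, 24, 32 and 40 h of exposure at 37 C.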

[2] = A CellTox Green Cytotoxicity Assay to monitor cytotoxicity in HEK293 cells - 24 hour (AID 1224875); also: nearly all actives have a fitted effect of over 45% in size; also: potency is read from the fitted curve at half-maximal effect; as to activity change: series mostly up to about 77 µM
How it was run: (§2)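 Dead-cell fluorescence measured kinetically: asymmetric cyanine dye, HEK293, 600 cells/well, 5 h settle, 23 nL cpd/DMSO, 37 C, reads 0–40 h every 8 h.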

[3] = qHTS RealTime-Glo MT Cell Viability Assay in HepG2 cells - 32 hour (AID 1224877); also: nearly all actives have a fitted effect of over 55% in size; also: potency is read from the fitted curve at half-maximal effect
How it was run: (§3)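 HepG2 cells (600/well) were dispensed with RealTime-Glo reagents, incubated 5 h at 37 °C, then treated with compounds in DMSO for up to 40 h. Nonlytic NanoLuc luminescence reflecting viable cells was read at each stated time point.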

[4] = A CellTox Green Cytotoxicity Assay to monitor cytotoxicity in HepG2 cells - 24 hour (AID 1224878); also: nearly all actives have a fitted effect of over 45% in size; also: potency is read from the fitted curve at half-maximal effect
How it was run: (§4)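 First, HepG2 cells (600/well) mixed with reagent were plated; second, after 5 h at 37 C they received compounds via pintool; third, fluorescence was measured at 0 h through 40 h at 8 h intervals.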

[5] = A CellTox Green Cytotoxicity Assay to monitor cytotoxicity in HepG2 cells - 40 hour (AID 1224879); also: nearly all actives have a fitted effect of over 40% in size; also: potency is read from the fitted curve at half-maximal effect
How it was run: as §4

[6] = qHTS RealTime-Glo MT Cell Viability Assay in HEK293 cells - 0 hour (AID 1224880); also: top concentration of the series differs between compounds; nearly all actives have a fitted effect of over 45% in size
How it was run: as §1

[7] = A CellTox Green Cytotoxicity Assay to monitor cytotoxicity in HEK293 cells - 32 hour (AID 1224881); also: nearly all actives have a fitted effect of over 40% in size; also: potency is read from the fitted curve at half-maximal effect
How it was run: as §2

[8] = A CellTox Green Cytotoxicity Assay to monitor cytotoxicity in HepG2 cells - 0 hour (AID 1224882); also: nearly all actives have a fitted effect of over 35% in size
How it was run: as §4

[9] = A CellTox Green Cytotoxicity Assay to monitor cytotoxicity in HEK293 cells - 8 hour (AID 1224884); also: nearly all actives have a fitted effect of over 35% in size
How it was run: as §2

[10] = qHTS RealTime-Glo MT Cell Viability Assay in HepG2 cells - 16 hour (AID 1224885); also: nearly all actives have a fitted effect of over 50% in size; also: potency is read from the fitted curve at half-maximal effect
How it was run: as §3

[11] = qHTS RealTime-Glo MT Cell Viability Assay in HEK293 cells - 24 hour (AID 1224886); also: top concentration of the series differs between compounds; nearly all actives have a fitted effect of over 50% in size
How it was run: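 HEK293 cells seeded with NanoLuc/prosubstrate reagent, rested 5 h at 37 C, then dosed and kept at 37 C up to 40 h. Nonlytic real-time luminescence from viable cells read at 0, 8, 16, 24, 32 and 40 h.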

[12] = qHTS RealTime-Glo MT Cell Viability Assay in HEK293 cells - 8 hour (AID 1224887); also: nearly all actives have a fitted effect of over 50% in size; also: potency is read from the fitted curve at half-maximal effect; as to activity change, negative = cytotoxicity: top concentration of the series differs between compounds
How it was run: as §1

[13] = A CellTox Green Cytotoxicity Assay to monitor cytotoxicity in HEK293 cells - 16 hour (AID 1224888); also: nearly all actives have a fitted effect of over 35% in size; also: potency is read from the fitted curve at half-maximal effect
How it was run: as §2

[14] = qHTS RealTime-Glo MT Cell Viability Assay in HepG2 cells - 0 hour (AID 1224889); also: nearly all actives have a fitted effect of over 50% in size
How it was run: as §3

[15] = A CellTox Green Cytotoxicity Assay to monitor cytotoxicity in HepG2 cells - 8 hour (AID 1224890); also: nearly all actives have a fitted effect of over 45% in size; also: potency is read from the fitted curve at half-maximal effect
How it was run: as §4

[16] = qHTS assay to identify small molecule antagonists of the estrogen receptor alpha (ER-alpha) signaling pathway using the BG1 cell line in the presence of 0.1 nM 17-beta-estradiol - cell viability counter screen (AID 1259241); also: nearly all actives have a fitted effect of over 40% in size; also: potency is read from the fitted curve at half-maximal effect
How it was run: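 Measures cytotoxicity alongside the ER-alpha antagonist readout: VM7Luc4E2 cells, charcoal-stripped serum, 0.1 nM 17beta-estradiol final, 22 hr compound incubation at 37C, CellTiter-Fluor fluorescence.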

[17] = qHTS assay to identify small molecule antagonists of the androgen receptor (AR) signaling pathway using the MDA cell line in the presence of 0.5 nM R1881 - cell viability counter screen (AID 1259242); also: nearly all actives have a fitted effect of over 45% in size; also: potency is read from the fitted curve at half-maximal effect
How it was run: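 qHTS format. MDA-kb2 (MMTV-luc, AR/GR responsive) + cpd + 0.5 nM R1881 final, 16 hr 37C/0% CO2 → CellTiter-Fluor 30 min → fluorescence intensity.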

[18] = A CellTox Green Cytotoxicity Assay to monitor cytotoxicity in HepG2 cells - 16 hour (AID 1224876); also: nearly all actives have a fitted effect of over 45% in size; also: potency is read from the fitted curve at half-maximal effect
How it was run: as §4

[19] = A CellTox Green Cytotoxicity Assay to monitor cytotoxicity in HepG2 cells - 32 hour (AID 1224883); also: nearly all actives have a fitted effect of over 50% in size; also: potency is read from the fitted curve at half-maximal effect
How it was run: as §4

[20] = target: Androgen receptor (Homo sapiens) (UniProt P10275); test: qHTS assay to identify small molecule antagonists of the androgen receptor (AR) signaling pathway using the MDA cell line in the presence of 0.5 nM R1881 (AID 1259243); also: nearly all actives have a fitted effect of over 50% in size; also: potency is read from the fitted curve at half-maximal effect
Chain of Androgen receptor (Homo sapiens) (P10275 whole entry, looked up): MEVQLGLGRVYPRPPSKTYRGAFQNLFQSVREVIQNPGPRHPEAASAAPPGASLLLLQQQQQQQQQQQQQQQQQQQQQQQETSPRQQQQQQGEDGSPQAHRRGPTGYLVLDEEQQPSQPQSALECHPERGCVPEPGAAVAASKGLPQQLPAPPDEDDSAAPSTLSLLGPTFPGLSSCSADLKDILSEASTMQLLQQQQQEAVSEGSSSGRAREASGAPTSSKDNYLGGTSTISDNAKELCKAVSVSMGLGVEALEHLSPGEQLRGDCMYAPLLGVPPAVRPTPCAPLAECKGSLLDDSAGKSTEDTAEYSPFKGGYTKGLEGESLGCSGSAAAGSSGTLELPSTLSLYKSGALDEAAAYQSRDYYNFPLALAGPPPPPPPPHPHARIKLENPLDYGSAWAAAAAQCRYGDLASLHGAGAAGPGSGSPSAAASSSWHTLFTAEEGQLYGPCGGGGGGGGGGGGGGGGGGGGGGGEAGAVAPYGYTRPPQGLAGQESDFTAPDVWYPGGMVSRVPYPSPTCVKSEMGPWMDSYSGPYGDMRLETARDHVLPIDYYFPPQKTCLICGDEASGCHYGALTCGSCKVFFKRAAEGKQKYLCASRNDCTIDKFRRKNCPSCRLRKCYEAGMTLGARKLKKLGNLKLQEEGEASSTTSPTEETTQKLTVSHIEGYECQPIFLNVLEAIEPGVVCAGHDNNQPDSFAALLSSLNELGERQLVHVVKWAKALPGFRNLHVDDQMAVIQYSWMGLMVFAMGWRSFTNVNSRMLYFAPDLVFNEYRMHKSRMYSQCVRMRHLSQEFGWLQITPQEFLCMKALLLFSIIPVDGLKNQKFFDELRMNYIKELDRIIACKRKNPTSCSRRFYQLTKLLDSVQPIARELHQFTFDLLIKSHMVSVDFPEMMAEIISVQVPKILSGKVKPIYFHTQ
How it was run: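 Antagonist mode quantitative HTS in MDA-kb2 MMTV-luciferase cells, agonist R1881 at 0.5 nM final, 16 hr exposure at 37C and 0% CO2, luminescent detection.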
% is scaled to controls: 0 for no effect and ±100 for the full control effect.

CC(=O)O[C@@H]1C(=O)O[C@@H]2[C@H]1OC(=O)[C@@H]2OC(C)=O
inactive: max response [1] -24.6% | Potency [2] | Potency [3] | Potency [4] | Potency [6] | Potency [7] | Potency [8] | Potency [9] | Potency [10] | Potency [11] | Potency [12] | Potency [13] | Potency [14] | Potency [15] | Potency [16] | Potency [17]
active: Potency [5] 26.8 µM

O=C(CCN1CCN2CCCC2C1)N1c2ccccc2Sc2ccc(Cl)cc21 (stereo not drawn)
inactive: max response [1] -21.5% | activity change [2] 0.914% [at 15.8 µM, stronger effect = higher value] | cytotoxicity increase [18] 6.02% [at 15.8 µM] | activity change, negative = cytotoxic [3] -4.67% [at 15.8 µM] | cytotoxicity [4] 14.6% [at 15.8 µM] | cytotoxicity increase [5] 22.2% [at 15.8 µM] | activity change, negative = cytotoxicity [6] -6.17% [at 15.8 µM] | cytotoxicity increase [7] 1.45% [at 15.8 µM] | cytotoxicity [8] 0.972% [at 15.8 µM] | cytotoxicity increase [19] 16.3% [at 15.8 µM] | activity change, negative = cytotoxic [10] -5.42% [at 15.8 µM] | activity change, negative = cytotoxicity [11] -17.5% [at 15.8 µM] | activity change, negative = cytotoxicity [12] -6.11% [at 15.8 µM] | activity change [13] 1.83% [at 15.8 µM, stronger effect = higher value] | activity change, negative = cytotoxicity [14] -0.655% [at 15.8 µM] | cytotoxicity increase [15] 7.39% [at 15.8 µM] | activity change, negative = cytotoxicity [16] -14.8% [at 19 µM] | viability change, negative = cytotoxic [17] -3.61% [at 19 µM] | activity, negative = inhibition [20] -18% [at 19 µM]

CC(C)(C)C1CCCCC1O (stereo not drawn)
inactive: max response [1] 0.612% | Potency [2] | Potency [3] | Potency [6] | Potency [7] | Potency [8] | Potency [9] | Potency [10] | Potency [11] | Potency [12] | Potency [13] | Potency [14] | Potency [15] | Potency [17]

CCCCCC/C=C/C=O
inactive: max response [1] 35.7% | Potency [2] | Potency [18] | Potency [3] | Potency [7] | Potency [8] | Potency [9] | Potency [10] | Potency [11] | Potency [12] | Potency [13] | Potency [14] | Potency [15] | Potency [17]

CC(C(=O)O)c1ccc(-c2ccccc2)c(F)c1 (stereo not drawn)
active: Potency [18] 49 µM | Potency [4] 54.9 µM | Potency [19] 54.9 µM
inactive: max response [1] -0.192% | Potency [2] | Potency [3] | Potency [6] | Potency [7] | Potency [8] | Potency [9] | Potency [10] | Potency [11] | Potency [12] | Potency [13] | Potency [14] | Potency [16] | Potency [17]

C#CCOC(=O)[C@@H](C)Oc1ccc(Oc2ncc(Cl)cc2F)cc1
inactive: max response [1] -16.3% | Potency [2] | Potency [18] | Potency [3] | Potency [4] | Potency [5] | Potency [6] | Potency [7] | Potency [8] | Potency [19] | Potency [10] | Potency [11] | Potency [13] | Potency [14] | Potency [15] | Potency [16] | Potency [17]

O=C(O)Cc1cc(I)c(Oc2ccc(O)c(I)c2)c(I)c1
inactive: max response [1] 4.51% | Potency [2] | Potency [18] | Potency [3] | Potency [4] | Potency [5] | Potency [7] | Potency [8] | Potency [19] | Potency [9] | Potency [10] | Potency [11] | Potency [12] | Potency [13] | Potency [15] | Potency [16] | Potency [17]

CC(C)c1ccc2c(C(C)C)cc(C(C)C)c(S(=O)(=O)O)c2c1
inactive: max response [1] -12.5% | Potency [18] | Potency [3] | Potency [4] | Potency [5] | Potency [6] | Potency [8] | Potency [19] | Potency [9] | Potency [10] | Potency [11] | Potency [12] | Potency [13] | Potency [14] | Potency [15] | Potency [17] | Potency [20]

ClC(Cl)(Cl)c1ccc(C(Cl)(Cl)Cl)cc1
inactive: max response [1] -9.34% | Potency [2] | Potency [18] | Potency [3] | Potency [4] | Potency [5] | Potency [6] | Potency [8] | Potency [19] | Potency [9] | Potency [10] | Potency [11] | Potency [12] | Potency [13] | Potency [14] | Potency [15] | Potency [16] | Potency [17]

O=C1c2cccc(O)c2C(=O)c2c(O)cc(CO)cc21
inactive: max response [1] 29.8% | Potency [2] | Potency [18] | Potency [3] | Potency [4] | Potency [5] | Potency [6] | Potency [8] | Potency [19] | Potency [9] | Potency [10] | Potency [13] | Potency [14] | Potency [15] | Potency [16] | Potency [17]

O=C(O)Cn1c(C(=O)Nc2nc(-c3ccccc3Cl)cs2)cc2ccccc21
inactive: max response [1] -2.19% | Potency [2] | Potency [18] | Potency [3] | Potency [4] | Potency [5] | Potency [7] | Potency [8] | Potency [19] | Potency [10] | Potency [11] | Potency [12] | Potency [13] | Potency [15] | Potency [16] | Potency [17]

C[C@@H](C1=C(CCN(C)C)Cc2ccccc21)c1ccccn1
inactive: max response [1] -16.8% | Potency [2] | Potency [18] | Potency [3] | Potency [4] | Potency [6] | Potency [7] | Potency [8] | Potency [19] | Potency [9] | Potency [10] | Potency [11] | Potency [12] | Potency [13] | Potency [14] | Potency [15] | Potency [16] | Potency [17]

NC(N)=NN=C(/C=C/c1ccc([N+](=O)[O-])o1)/C=C/c1ccc([N+](=O)[O-])o1
active: Potency [1] 0.848 µM | Potency [2] 10.7 µM | Potency [18] 3.79 µM | Potency [3] 1.51 µM | Potency [4] 2.13 µM | Potency [5] 1.69 µM | Potency [7] 8.49 µM | Potency [19] 2.39 µM | Potency [10] 2.13 µM | Potency [12] 6.01 µM | Potency [13] 9.52 µM | Potency [15] 9.52 µM | Potency [16] 11.9 µM | Potency [17] 6.68 µM | Potency [20] 1.88 µM
inactive: Potency [6] | Potency [8] | Potency [14]

Cn1c(=O)c2c(ncn2CC(O)CO)n(C)c1=O (stereo not drawn)
inactive: max response [1] 2.79% | Potency [2] | Potency [3] | Potency [5] | Potency [6] | Potency [7] | Potency [8] | Potency [9] | Potency [10] | Potency [11] | Potency [12] | Potency [13] | Potency [14] | Potency [15] | Potency [17]

C=CC(C)(CCC=C(C)C)OC(=O)c1ccccc1 (stereo not drawn)
inactive: max response [1] -13.6% | Potency [18] | Potency [3] | Potency [4] | Potency [5] | Potency [6] | Potency [8] | Potency [19] | Potency [10] | Potency [11] | Potency [12] | Potency [14] | Potency [15] | Potency [16] | Potency [17]

— PubChem BioAssay (Tox21)
